Reference: PubChem BioAssay (NCATS)
Inconclusive results are not listed. Activity calls are given as the source filed them. The call rests on the fitted dose curve; in most records, active means well fitted curve in either direction with a large enough effect (not every such curve was filed as active); inconclusive means small, poorly fitted or top-dose-only effect, or another doubt; inactive means flat fitted curve, though single readings scatter.

Experiment: AP1 Signaling Pathway (AID 357)
Conditions: ME-180 (cervical carcinoma) AP-1-bla reporter, EGF-induced, beta-lactamase ratio, 5 h; at 17.2 µM (top of the series) unless noted
Procedure, shortened: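 Read-out was the 460nm/530nm emission ratio (excitation 405nm) after CCF4 loading for 2.5 hours at room temperature. Cells carried an AP-1-driven beta-lactamase reporter, were stimulated with EC50 EGF plus compound for 5 hours, and AC50 values came from titrations.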
On the % scale 0 is the no-effect control and ±100 the full control effect.

Activity change, negative = inhibition, inactive:
CCCNC(=O)N(C)c1nncnc1C(=O)NC -9.23%
Cc1cc(C)nc(N(C#N)S(=O)(=O)c2ccccc2Cl)n1 0.835%
COc1ccc(N2C(=O)CN=C2Nc2nc(C)cc(C)n2)cc1 8.39%
C=CCn1cnc2c(c1=O)c1nc3ccccc3nc1n2-c1ccc(C)cc1 -1.69%
CC1(C)Cc2ccccc2-c2c1c(=O)n(-c1ccccc1)c1nnnn21 -13.7%
O=S(=O)(c1ccccc1)N1CCC(N2CCN(c3ccccc3)CC2)CC1 -9.33%
Cc1c(NC(=O)C(CC(=O)O)NCc2ccco2)c(=O)n(-c2ccccc2)n1C (stereo not given) -3.94%
CC1=C(c2ccc(Cl)cc2)[N+](=O)C(C)(C)N1[O-] 8.72%
COc1ccc(CNC(=O)[C@H](C)NC(=O)C2CCN(S(=O)(=O)c3ccc(C)cc3)CC2)cc1 0.123%
Cc1cc(=O)oc2cc(OCC(=O)NCc3cccnc3)ccc12 0.0607%
Cn1c(OCc2cccnc2)nc2c1c(=O)n(Cc1ccc(Cl)cc1)c(=O)n2C -16.3%
COC(=O)c1ccc(C2/C(=C(\O)c3cccc(OC)c3)C(=O)C(=O)N2CCCN(C)C)cc1 (stereo not given) 2.5%
CN(C)CCCOC(=O)C1c2ccccc2Oc2ccccc21 9.34%
CCCCCc1nc2sc3c(c2c(=O)n1N)CCC3 -5.09%
N#C/C(C(=O)N1CCOCC1)=C1/SC(Cc2ccccc2)C(=O)N1c1ccccc1 (stereo not given) 6.74%
